PubChem BioAssay (EPA / NIEHS)
Activity calls are given as the source filed them. The calls were made as follows: active = hit-call score of the fitted dose curve at least 0.9, where 1 is the maximum; inactive = score below 0.9.

Experiments:
[1] = ATG_GLI_CIS: Attagene CIS-FACTORIAL HepG2 Assay for human Zinc Finger Protein GLI1 (AID 2282945); details: HepG2, Attagene cis-factorial reporter mRNA, GLI element; actives raise or lower the signal
In short: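 HepG2 cells transiently transfected with cis-promoter multiplexed reporter units report endogenous transcription factor activity. After 24 h chemical exposure, reporter mRNA was quantified by RT-PCR, 6-FAM labelling, HpaI digestion and capillary electrophoresis, with bidirectional fitting against DMSO.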

[2] = ATG_ISRE_CIS: Attagene CIS-FACTORIAL HepG2 Assay for human Interferon Regulatory Factor 1 (IRF1) binding to an Interferon-Stimulated Response Element (ISRE) (AID 2282948); details: HepG2 ISRE cis-reporter (Attagene), mRNA transcription readout; actives raise or lower the signal
In short: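 Quantitation relies on labelled RT-PCR fragments separated by capillary electrophoresis. Human HepG2 cells bearing cis-promoter reporter constructs were treated 24 h; DMSO served as baseline for bidirectional fitting.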

[3] = ATG_M_32_CIS: Attagene CIS-FACTORIAL HepG2 Assay for M32 Transcription Factor (Internal Marker) (AID 2282949); details: HepG2 Attagene cis-factorial M32 reporter, mRNA; actives raise or lower the signal;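 also: background control marker of the multiplexed CIS panel rather than a real target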
In short: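 Fluorescent capillary electrophoresis peaks of HpaI-digested, FAM-labelled RT-PCR reporter products give the signal. Source: transiently transfected human liver HepG2 cells, 24 h after chemical dosing; bidirectional fitting against DMSO.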

[4] = ATG_M_06_CIS: Attagene CIS-FACTORIAL HepG2 Assay for M06 Transcription Factor (Internal Marker) (AID 2282950); details: HepG2 Attagene CIS-FACTORIAL M06 internal marker reporter; actives raise or lower the signal
In short: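 Read-out is fluorescence of labelled reporter cDNA fragments resolved by capillary electrophoresis after RT-PCR. Cells: HepG2 carrying transfected cis-promoter reporter units, treated 24 h. Gain or loss of signal fitted relative to DMSO.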

[5] = biological target: Hypoxia-inducible factor 1-alpha (Homo sapiens) (UniProt Q16665); test: ATG_HIF1a_CIS: Attagene CIS-FACTORIAL HepG2 Assay for human Hypoxia Inducible Factor 1 (HIF1A) (AID 2282951); details: HepG2 Attagene cis-factorial HIF1a reporter transcription; actives raise or lower the signal
In short: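 Measures endogenous transcription-factor activity through cis-regulated reporter mRNA in HepG2. Cells dosed 24 h; transcripts quantified by RT-PCR with 6-FAM-labelled products separated by capillary electrophoresis; DMSO serves as negative control.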

[6] = biological target: Hepatocyte nuclear factor 6 (Homo sapiens) (UniProt Q9UBC0); test: ATG_HNF6_CIS: Attagene CIS-FACTORIAL HepG2 Assay for human Hepatocyte Nuclear Factor 6 (HNF6) (AID 2282952); details: HepG2 Attagene cis-factorial HNF6 reporter transcription; actives raise or lower the signal
In short: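 HepG2, transient MRTU transfection (cis promoters); 24 h chemical exposure; total RNA → oligo(dT) RT → PCR → 6-FAM labelling → HpaI cut → CE; bidirectional fit vs DMSO.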

[7] = biological target: Heat shock factor protein 1 (Homo sapiens) (UniProt Q00613); test: ATG_HSE_CIS: Attagene CIS-FACTORIAL HepG2 Assay for human Heat Shock Transcription Factor 1 (HSE) (AID 2282953); details: HepG2 HSE cis-reporter, Attagene RNA transcription; actives raise or lower the signal
In short: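 HepG2, transient MRTU transfection, cis-promoter reporters (endogenous TF activity). 24 h compound. RNA → oligo(dT) RT → PCR → 6-FAM primer extension → HpaI cut → CE. Bidirectional fit vs DMSO.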

[8] = ATG_MRE_CIS: Attagene CIS-FACTORIAL HepG2 Assay for human Metal Responsive Element (MRE) (AID 2282954); details: HepG2 MRE cis-reporter transcription, Attagene multiplex; actives raise or lower the signal
In short: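 Step one: transfect HepG2 with cis-regulated reporter units. Step two: dose 24 h. Step three: isolate RNA, RT-PCR, 6-FAM label, HpaI digest, capillary electrophoresis. Fit bidirectionally to DMSO.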

[9] = ATG_PBREM_CIS: Attagene CIS-FACTORIAL HepG2 Assay for human Phenobarbital-responsive Enhancer Module (PBREM) (AID 2282955); details: HepG2 PBREM cis-reporter, Attagene multiplexed transcription; actives raise or lower the signal
In short: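 Fluorescence of labelled reporter cDNA fragments, resolved by capillary electrophoresis, gives mRNA induction in transfected HepG2 cells treated for 24 h; DMSO serves as negative control and baseline.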

[10] = biological target: Paired box protein Pax-6 (Homo sapiens) (UniProt P26367); test: ATG_Pax6_CIS: Attagene CIS-FACTORIAL HepG2 Assay for human Paired Box 6 (PAX6) (AID 2282956); details: HepG2 CIS-FACTORIAL PAX6 reporter transcription, RNA readout; actives raise or lower the signal
In short: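 After twenty-four hours of chemical exposure, transfected HepG2 cells are harvested for RNA. Cis-promoter reporter transcripts are amplified, fluorescently labelled and sized by capillary electrophoresis, with gain and loss of signal scored against DMSO.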

[11] = ATG_PXRE_CIS: Attagene CIS-FACTORIAL HepG2 Assay for human Pregnane X Receptor Element (PXRE) (AID 2282957); details: HepG2 Attagene CIS-FACTORIAL PXRE reporter, mRNA; actives raise or lower the signal
In short: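 Transfect HepG2 with MRTUs (cis promoter elements); dose chemical, incubate 24 h; isolate RNA, RT with oligo(dT), PCR, 6-FAM label, HpaI cut, CE. Gain/loss fit vs DMSO.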

[12] = ATG_PPRE_CIS: Attagene CIS-FACTORIAL HepG2 Assay for human Peroxisome Proliferator-activated Response Element (PPRE) (AID 2282958); details: HepG2 PPRE cis-element reporter, Attagene transcription factor profiling; actives raise or lower the signal
In short: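 Cells are first transfected transiently with the multiplexed reporter library, then dosed for 24 h. Total RNA is reverse-transcribed, amplified, fluorescently end-labeled and HpaI-cut before capillary electrophoresis; activity is fitted bidirectionally against DMSO controls.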

[13] = ATG_RORE_CIS: Attagene CIS-FACTORIAL HepG2 Assay for human RAR-related Orphan Receptor Element (RORE) (AID 2282959); details: HepG2 Attagene cis-factorial RORE reporter, mRNA; actives raise or lower the signal
In short: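 Cells were HepG2 carrying transfected cis-regulated reporter constructs, dosed for 24 hours. Total RNA was reverse-transcribed and reporter cDNA amplified, fluorescently labeled and sized by capillary electrophoresis. Activity was fitted bidirectionally relative to DMSO.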

[14] = ATG_Sox_CIS: Attagene CIS-FACTORIAL HepG2 Assay for human SRY-box transcription factor (SOX) (AID 2282960); details: HepG2 Attagene cis-factorial SOX reporter, mRNA; actives raise or lower the signal
In short: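 Transient MRTU transfection of HepG2; 24 h compound incubation; TriZol RNA, oligo(dT) RT, PCR, 6-FAM primer extension, HpaI cut, CE. Bidirectional fit, DMSO = baseline.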

[15] = biological target: Transcription factor Sp1 (Homo sapiens) (UniProt P08047); test: ATG_Sp1_CIS: Attagene CIS-FACTORIAL HepG2 Assay for human Specificity Protein 1 (Sp1) (AID 2282961); details: HepG2 Sp1 cis-reporter transcription, actives raise or lower the signal
In short: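 Endogenous Sp1 activity was gauged in human liver HepG2 cells bearing transfected reporter units under a cis-regulating promoter. After 24 h dosing, reporter mRNA was quantified by RT-PCR with capillary electrophoresis, and activity fitted bidirectionally versus DMSO.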

[16] = ATG_SREBP_CIS: Attagene CIS-FACTORIAL HepG2 Assay for human Sterol Regulatory Element Binding (SREBP) (AID 2282962); details: HepG2 Attagene cis-factorial SREBP reporter, mRNA; actives raise or lower the signal
In short: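 Twenty-four hours after chemical dosing of transfected HepG2 cultures, reporter RNA was converted to cDNA, amplified, end-labelled with 6-FAM and resolved by capillary electrophoresis. Responses were fitted relative to DMSO.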

[17] = biological target: Signal transducer and activator of transcription 3 (Homo sapiens) (UniProt P40763); test: ATG_STAT3_CIS: Attagene CIS-FACTORIAL HepG2 Assay for human Signal Transducer and Activator of Transcription 3 (STAT3) (AID 2282963); details: HepG2, Attagene cis-factorial STAT3 reporter transcription; actives raise or lower the signal
In short: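 Transcript-level reporter assay. HepG2 transient MRTU transfection, 24 h exposure, fluorescence detection after RT-PCR and CE; DMSO baseline.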

[18] = ATG_TA_CIS: Attagene CIS-FACTORIAL HepG2 Assay for human TA Basal Promoter (AID 2282964); details: HepG2 Attagene CIS-factorial TA basal promoter reporter; actives raise or lower the signal
In short: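 Read-out: fluorescent reporter-transcript fragments resolved by capillary electrophoresis after RT-PCR and HpaI digestion. Source: HepG2 cells carrying transiently transfected multi-reporter cis constructs, treated 24 h. Endpoint fitted bidirectionally relative to DMSO.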

[19] = ATG_GRE_CIS: Attagene CIS-FACTORIAL HepG2 Assay for human Glucocorticoid Response Elements (GRE) (AID 2282947); details: HepG2 GRE cis-reporter, Attagene multiplex mRNA; actives raise or lower the signal
In short: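 Following 24 h chemical exposure of transiently transfected HepG2 cells, total RNA was reverse-transcribed and reporter cDNA amplified, fluorescently labelled and sized by capillary electrophoresis. Signal gain or loss was fitted relative to DMSO vehicle.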

Measured: AC50

Sequence of Hypoxia-inducible factor 1-alpha (Homo sapiens) (Q16665 whole entry, looked up): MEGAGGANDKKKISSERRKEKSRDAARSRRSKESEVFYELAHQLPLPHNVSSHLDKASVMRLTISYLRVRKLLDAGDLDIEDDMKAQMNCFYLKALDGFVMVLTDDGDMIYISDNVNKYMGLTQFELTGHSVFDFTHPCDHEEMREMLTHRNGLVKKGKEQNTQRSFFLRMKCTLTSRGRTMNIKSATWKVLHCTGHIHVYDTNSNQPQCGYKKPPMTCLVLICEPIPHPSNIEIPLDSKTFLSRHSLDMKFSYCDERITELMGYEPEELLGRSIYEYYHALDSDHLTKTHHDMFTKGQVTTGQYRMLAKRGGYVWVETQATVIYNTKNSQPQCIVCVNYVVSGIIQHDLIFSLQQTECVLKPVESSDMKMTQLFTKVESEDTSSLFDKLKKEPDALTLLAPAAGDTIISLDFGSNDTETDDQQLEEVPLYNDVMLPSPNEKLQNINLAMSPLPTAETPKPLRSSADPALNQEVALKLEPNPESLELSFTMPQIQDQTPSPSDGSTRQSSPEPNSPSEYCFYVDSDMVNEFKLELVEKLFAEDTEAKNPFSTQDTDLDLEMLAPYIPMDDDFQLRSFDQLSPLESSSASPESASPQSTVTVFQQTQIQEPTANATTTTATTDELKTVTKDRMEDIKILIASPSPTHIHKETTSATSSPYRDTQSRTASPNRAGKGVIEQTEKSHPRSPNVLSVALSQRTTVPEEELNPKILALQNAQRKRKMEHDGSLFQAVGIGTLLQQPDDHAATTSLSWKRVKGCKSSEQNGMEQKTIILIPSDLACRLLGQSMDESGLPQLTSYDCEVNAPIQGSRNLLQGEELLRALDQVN
Sequence of Paired box protein Pax-6 (Homo sapiens) (P26367 whole entry, looked up): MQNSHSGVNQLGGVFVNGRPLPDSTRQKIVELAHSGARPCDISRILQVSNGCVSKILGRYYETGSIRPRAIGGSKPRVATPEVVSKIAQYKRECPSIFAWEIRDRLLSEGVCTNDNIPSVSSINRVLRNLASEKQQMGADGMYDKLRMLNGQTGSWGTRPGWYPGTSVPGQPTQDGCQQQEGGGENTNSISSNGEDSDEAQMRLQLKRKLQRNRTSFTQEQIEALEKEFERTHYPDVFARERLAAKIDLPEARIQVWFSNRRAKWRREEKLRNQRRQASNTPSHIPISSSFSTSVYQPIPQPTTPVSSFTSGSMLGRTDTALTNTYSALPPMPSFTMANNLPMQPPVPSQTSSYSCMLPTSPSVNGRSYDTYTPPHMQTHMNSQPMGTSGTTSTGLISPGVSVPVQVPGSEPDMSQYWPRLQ
Sequence of Transcription factor Sp1 (Homo sapiens) (P08047 whole entry, looked up): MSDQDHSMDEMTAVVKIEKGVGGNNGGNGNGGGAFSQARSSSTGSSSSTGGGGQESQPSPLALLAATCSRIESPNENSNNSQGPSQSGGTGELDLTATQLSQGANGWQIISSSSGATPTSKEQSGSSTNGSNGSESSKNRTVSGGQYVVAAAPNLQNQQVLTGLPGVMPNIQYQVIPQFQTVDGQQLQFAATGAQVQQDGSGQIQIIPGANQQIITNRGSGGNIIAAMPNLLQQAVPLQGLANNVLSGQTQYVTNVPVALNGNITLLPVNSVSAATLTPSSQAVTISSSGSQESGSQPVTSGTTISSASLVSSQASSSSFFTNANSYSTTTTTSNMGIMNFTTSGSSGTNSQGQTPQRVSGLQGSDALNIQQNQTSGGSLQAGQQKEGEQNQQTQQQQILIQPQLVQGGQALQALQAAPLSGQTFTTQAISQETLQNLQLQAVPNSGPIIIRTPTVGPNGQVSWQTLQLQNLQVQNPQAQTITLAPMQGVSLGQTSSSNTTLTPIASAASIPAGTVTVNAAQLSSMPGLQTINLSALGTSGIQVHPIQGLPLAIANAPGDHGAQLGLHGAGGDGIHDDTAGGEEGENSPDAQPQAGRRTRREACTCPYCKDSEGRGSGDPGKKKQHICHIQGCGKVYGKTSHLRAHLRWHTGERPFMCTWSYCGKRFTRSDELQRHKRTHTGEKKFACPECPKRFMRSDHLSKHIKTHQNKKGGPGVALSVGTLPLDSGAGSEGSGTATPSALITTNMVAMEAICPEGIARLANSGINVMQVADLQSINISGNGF
Sequence of Hepatocyte nuclear factor 6 (Homo sapiens) (Q9UBC0 whole entry, looked up): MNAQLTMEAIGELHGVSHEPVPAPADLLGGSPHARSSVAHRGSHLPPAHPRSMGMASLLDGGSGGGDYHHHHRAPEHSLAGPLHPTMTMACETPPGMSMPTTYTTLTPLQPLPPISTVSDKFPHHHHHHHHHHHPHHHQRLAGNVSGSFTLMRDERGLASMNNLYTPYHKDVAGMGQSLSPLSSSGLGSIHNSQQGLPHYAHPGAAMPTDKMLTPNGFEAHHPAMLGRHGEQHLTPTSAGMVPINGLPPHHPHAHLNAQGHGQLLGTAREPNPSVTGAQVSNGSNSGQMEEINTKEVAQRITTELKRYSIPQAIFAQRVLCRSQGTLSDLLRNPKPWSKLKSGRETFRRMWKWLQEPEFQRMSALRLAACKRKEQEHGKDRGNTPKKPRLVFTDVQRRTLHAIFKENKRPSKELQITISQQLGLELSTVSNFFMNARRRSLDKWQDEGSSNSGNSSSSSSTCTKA
Sequence of Signal transducer and activator of transcription 3 (Homo sapiens) (P40763 whole entry, looked up): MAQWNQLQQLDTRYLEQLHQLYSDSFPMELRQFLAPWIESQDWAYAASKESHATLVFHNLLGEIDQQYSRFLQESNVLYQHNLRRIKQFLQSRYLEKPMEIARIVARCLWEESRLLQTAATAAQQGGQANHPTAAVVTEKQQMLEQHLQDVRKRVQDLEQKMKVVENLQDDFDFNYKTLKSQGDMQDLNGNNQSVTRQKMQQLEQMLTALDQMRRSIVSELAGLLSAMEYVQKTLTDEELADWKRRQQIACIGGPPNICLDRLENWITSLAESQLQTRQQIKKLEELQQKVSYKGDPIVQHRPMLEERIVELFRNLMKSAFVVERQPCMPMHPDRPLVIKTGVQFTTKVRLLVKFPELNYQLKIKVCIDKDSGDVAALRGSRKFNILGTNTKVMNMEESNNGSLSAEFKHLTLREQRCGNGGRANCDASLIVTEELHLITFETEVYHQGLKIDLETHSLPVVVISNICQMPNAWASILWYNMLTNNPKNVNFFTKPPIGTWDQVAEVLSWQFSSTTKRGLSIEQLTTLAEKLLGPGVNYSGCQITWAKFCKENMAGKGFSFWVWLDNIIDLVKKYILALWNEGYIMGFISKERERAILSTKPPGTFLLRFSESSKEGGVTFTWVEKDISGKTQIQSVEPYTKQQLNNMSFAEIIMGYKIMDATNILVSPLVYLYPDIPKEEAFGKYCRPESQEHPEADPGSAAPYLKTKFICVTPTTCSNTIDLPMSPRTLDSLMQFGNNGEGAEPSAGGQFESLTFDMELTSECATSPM
Sequence of Heat shock factor protein 1 (Homo sapiens) (Q00613 whole entry, looked up): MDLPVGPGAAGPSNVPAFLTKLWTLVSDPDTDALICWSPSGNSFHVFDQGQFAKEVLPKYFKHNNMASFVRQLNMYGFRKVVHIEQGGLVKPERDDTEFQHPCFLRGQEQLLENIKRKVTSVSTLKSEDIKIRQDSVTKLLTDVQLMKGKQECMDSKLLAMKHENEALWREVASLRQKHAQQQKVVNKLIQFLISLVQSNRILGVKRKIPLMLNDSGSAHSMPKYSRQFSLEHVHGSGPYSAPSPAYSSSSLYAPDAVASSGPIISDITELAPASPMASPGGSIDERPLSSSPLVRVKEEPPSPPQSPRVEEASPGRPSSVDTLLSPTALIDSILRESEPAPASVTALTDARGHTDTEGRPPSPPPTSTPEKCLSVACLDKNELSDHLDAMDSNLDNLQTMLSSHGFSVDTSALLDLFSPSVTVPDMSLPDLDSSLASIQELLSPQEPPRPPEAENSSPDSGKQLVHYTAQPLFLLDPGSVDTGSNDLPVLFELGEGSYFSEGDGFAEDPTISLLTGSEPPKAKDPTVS

CC(=O)C1=C(C)[C@@H]2C[C@@]3(C1)[C@H](C)CC[C@H]3C2(C)C
active: [1] 166 µM | [2] 73.2 µM | [3] 148 µM | [4] 75.3 µM | [5] 131 µM | [6] 186 µM | [7] 24.5 µM | [8] 146 µM | [9] 161 µM | [11] 1.91 µM | [15] 50.5 µM | [16] 71.8 µM | [17] 150 µM | [18] 159 µM
inactive: [10] | [12] | [13] | [14]

CC/C=C\CCOC(C)OCC (centres undefined)
not listed: [5] | [14]
inactive: all other assays above

O=C(OCc1ccccc1)c1ccccc1O
active: [11] 77.9 µM | [16] 128 µM
not listed: [5] | [9] | [12]
inactive: all other assays above

CC1(C)[C@H](C=C(Cl)Cl)[C@H]1C(=O)OCc1cccc(Oc2ccccc2)c1
active: [11] 3.1 µM
not listed: [5] | [12] | [13]
inactive: all other assays above

C=C(C)C(=O)OCCN(C)C
not listed: [19]
inactive: all other assays above

O=c1cc(-c2ccc(O)cc2)oc2cc(O)cc(O)c12
active: [2] 31 µM | [7] 24.9 µM | [8] 41.1 µM | [10] 21.7 µM | [11] 14 µM | [12] 26.7 µM
not listed: [5] | [13] | [16]
inactive: all other assays above

NC(N)=S
not listed: [5] | [7] | [12] | [13] | [14]
inactive: all other assays above

CCCCCCCCCC(=O)OCC
not listed: [16] | [19]
inactive: all other assays above

[Cl][Dy]([Cl])[Cl]
not listed: [5] | [12] | [17]
inactive: all other assays above

CCCO
active: [11] 85.4 µM
not listed: [5] | [9] | [14]
inactive: all other assays above

O=S1(=O)CC=CC1
not listed: [5] | [9]
inactive: all other assays above

CCCCCCCCCCCCS
active: [11] 33.4 µM | [16] 33.4 µM
not listed: [19]
inactive: all other assays above

CCOC(=O)CC1(C)OCC(C)O1 (centres undefined)
not listed: [16] | [19]
inactive: all other assays above

CCCC1CCOC(C)S1 (centres undefined)
active: [11] 54 µM
not listed: [5] | [9] | [12]
inactive: all other assays above

CCCCCCCCCCCCOCCOS(=O)(=O)O
active: [11] 14.2 µM
not listed: [17] | [19]
inactive: all other assays above

Cc1ccc(C(C)(C)O)cc1
not listed: [5] | [12]
inactive: all other assays above

CCCCOCCOC(=O)c1ccccc1C(=O)OCCOCCCC
active: [8] 23.4 µM | [11] 5.46 µM
not listed: [19]
inactive: all other assays above
